The list is not random: actives were taken first. Their share in the collection is about 9.3%.
NPC1 prom act = activators of NPC1 promoter. Huh7 NPC1 promoter luciferase reporter, 24 h. Potency, µM (titrated, usually from 9.22 µM), without a hit: at the top dose activation, hits mostly activators. 2.4% of 320,000 active. AID 485313; further: % of control where 0% means no effect; nearly all actives have a fitted effect of over 60% in size
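Luciferase expression driven by the NPC1 promoter was measured in stably transfected Huh7 cells after a 24 h compound incubation, using a luciferase reagent and a luminescence read.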
ELG1 genotoxic = inducers of genotoxicity in HEK293T ELG1-luciferase cells | HEK293T ELG1-luciferase reporter, luminescence, 16 h | Potency, µM (top dose mostly 46 µM), without a hit: top-dose activity change, positive = activation, usual class: activators | 1.3% of 330,000 active | AID 504466; further: % of control where 0% means no effect; nearly all actives have a fitted effect of over 60% in size
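Quantitative HTS format in 1536-well plates. HEK293T ELG1-luciferase reporter cells receive test compound and are incubated 16 hr at 37 °C, 5% CO2; ONE-Glo added, 30 min room temperature, then luminescence read.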
SMN2 splice enh = enhancers of SMN2 splice variant expression; HEK293 SMN2-luciferase splicing reporter, luminescence, 30-36 h; Potency, µM (doses to about 46.1 µM), for the others: top-dose activity change, positive = activation, actives largely listed as activators; 2.8% of 210,000 active; AID 1458; further: % of control where 0% means no effect; nearly all actives have a fitted effect of over 55% in size
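HEK293 cells carry an SMN2 minigene-luciferase reporter in which exon 7 inclusion puts luciferase in frame. Cells were seeded at 2000 cells/well, attached for 10-12 hours, then exposed to compounds for 30-36 hours at 37C before ONE-Glo luminescence.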
ELG1 repair inh = ELG1-dependent DNA repair inhibition. HEK293T ELG1-luciferase reporter, luminescence, 16 h; DNA damage induced by 5-fluorouridine. 2.3% of 330,000 active. Potency, µM (top dose mostly 46.1 µM), inactives show top-dose activity change, negative = inhibition, actives largely listed as inhibitors; further: on the % scale 0 is the no-effect control and ±100 the full control effect; nearly all actives have a fitted effect of over 55% in size
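Step one: seed 2,000 cells per well. Step two: pin-transfer compound or DMSO alongside 5-fluorouridine. Step three: incubate 16 hr, 37 °C, 5% CO2. Step four: add ONE-Glo, wait 30 min, read luminescence.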
Rab9 prom act = Rab9 promoter activation; Huh7 Rab9 promoter-luciferase reporter, luminescence, 24 h; Potency, µM (top dose mostly 9.22 µM), for inactives: at the top dose activation, negative = inhibition, usual class: activators; 2.8% of 320,000 active; AID 485297; further: % of control where 0% means no effect; nearly all actives have a fitted effect of over 60% in size
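Measured in stably transfected Huh7 cells bearing a Rab9 promoter–luciferase construct: 24 h compound treatment at 37 °C, followed by luminescence detection.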
FLuc counter = counter-screen for miR-21 project: firefly luciferase inhibitors or activators | Potency, µM (top dose mostly 57.5 µM), for the others: top-dose activity change, negative = inhibition, most hits filed as inhibitors | purified FLuc, Km substrates, luminescence inhibition | P08659 | 6.9% of 360,000 active;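 further: plate controls were vehicle for no effect and reference inhibitor for full effect; nearly all actives have a fitted effect of over 55% in size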
Target sequence (P08659 whole entry, looked up): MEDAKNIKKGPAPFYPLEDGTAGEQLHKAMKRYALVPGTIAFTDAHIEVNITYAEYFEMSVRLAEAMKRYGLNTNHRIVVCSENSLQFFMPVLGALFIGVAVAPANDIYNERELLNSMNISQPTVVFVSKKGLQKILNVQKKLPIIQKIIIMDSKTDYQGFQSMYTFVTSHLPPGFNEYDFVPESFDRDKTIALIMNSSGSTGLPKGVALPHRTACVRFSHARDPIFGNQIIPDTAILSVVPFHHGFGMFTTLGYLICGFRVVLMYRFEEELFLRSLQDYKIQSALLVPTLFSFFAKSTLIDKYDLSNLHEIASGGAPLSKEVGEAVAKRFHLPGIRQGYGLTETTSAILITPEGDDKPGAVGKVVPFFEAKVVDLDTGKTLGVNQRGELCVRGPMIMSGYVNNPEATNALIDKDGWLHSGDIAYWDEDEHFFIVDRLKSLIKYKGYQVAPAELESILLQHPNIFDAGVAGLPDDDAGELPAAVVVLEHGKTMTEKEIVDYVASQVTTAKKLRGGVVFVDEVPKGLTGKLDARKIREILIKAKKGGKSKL
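Biochemical qHTS of compounds, final roughly 60 µM downward over six points, against 10 nM purified firefly luciferase using Km concentrations of substrates (10 uM D-luciferin, 10 uM ATP) in Tris acetate pH 7.5 buffer; luminescence output.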
Starred values were filed as active, the others as inactive; ? = inconclusive; nt = no result shown; [ ] = remark or other dose. The call rests on the fitted dose curve; in most records, active means well fitted curve in the direction sought with a large enough effect; inconclusive means small, poorly fitted or top-dose-only effect, or another doubt; inactive means no such curve, though single readings can be large; an effect the other way counts as inactive or inconclusive. Potency means the concentration at half of the fitted maximal effect.

SMILES	NPC1 prom act	ELG1 genotoxic	SMN2 splice enh	ELG1 repair inh	Rab9 prom act	FLuc counter
Cc1cc(C)n2nc(Nc3ccccc3)cc2n1	18%	29%	25%	?	23%	17µM*
COc1cc(NC(=O)c2ccco2)c(OC)cc1NC(=O)CCC(=O)Nc1cc(C)cc(C)c1	0%	-26%	-16%	21µM*	-6%	5%
CCOc1ccccc1/C=C/c1nc2ccccc2[nH]c1=O	3.2µM*	5%	nt	-1%	4µM*	-10%
COc1ccccc1/C=C1/C(=O)N(c2ccccc2)N=C1C	-1%	0%	nt	7%	0%	27µM*
O=C(N/N=C/c1c(F)cccc1Cl)C1CC1	-6%	0%	nt	18%	-1%	2%
Cc1occc1C(=O)N1CCN(S(=O)(=O)c2ccccc2)CC1	-1%	-7%	nt	13%	-4%	4%
Cc1ccc(/C=N/NC(=O)c2ccccc2OCc2ccc(F)cc2)o1	0%	2%	-24%	18µM*	-4%	?
Cc1cccc(NC(=O)C(NS(=O)(=O)c2cccc3nsnc23)c2ccccc2)c1C (stereo unspecified)	nt	nt	0%	nt	nt	2%
Cc1cc(Cl)c(S(=O)(=O)NC2CCCC2)cc1OCC(=O)NC1CCCCC1	-11%	-10%	-101%	9.2µM*	-21%	-2%
CCOC(=O)Cc1csc(NC(=O)c2ccc3ccccc3n2)n1	1.6µM*	-7%	nt	28%	1µM*	15µM*
CC(C)CN(C(=O)CN1C(=O)C2CCCCC2C1=O)c1c(N)n(Cc2ccccc2)c(=O)[nH]c1=O (stereo unspecified)	-1%	2%	nt	-1%	1%	2%
O=C(NCCn1ccc2ccccc21)c1ccc2c(c1)OCO2	0.89µM*	2.3µM*	8.9µM*	?	1.1µM*	6.7µM*
Cc1sc(NC(=O)c2ccc(=O)n(C)n2)nc1-c1ccccc1	1%	0%	11%	-15%	12%	13µM*
CCCCOC(=O)/C(C#N)=C/c1ccc(-c2ccc(Br)cc2)o1	nt	nt	3%	nt	nt	-19%
C[C@@H]1C=C(C(=O)NC2CC2)O[C@H](OCc2ccc(CO)cc2)C1	1%	8%	nt	0%	-2%	3%
CCCn1c(C)nc2c(NCC(C)(C)CN(C)C)nc(C)nc21	nt	nt	-4%	nt	nt	nt
COc1ccc(C(=O)NCCSC2CCCCC2)cc1	?	?	16µM*	?	?	13µM*
N#C/C(=C\c1ccccn1)c1ccccn1	29%	5%	nt	?	?	?
CC(=O)N/C(N)=N/c1nc(=O)c2ccccc2s1	?	18µM*	nt	?	2.5µM*	13µM*
CCOCCc1nn2c(=O)cc(COC(=O)COc3ccccc3Cl)nc2s1	nt	nt	nt	nt	nt	4%
CCC(C)NC(=O)c1cc(S(=O)(=O)N2CCCCC2)c[nH]1 (stereo unspecified)	-1%	-2%	nt	4%	5%	0%
Cc1noc(C)c1COc1cccc(C(=O)Nc2ccc(OCc3ccccc3)cc2)c1	0%	-10%	-8%	-13%	-1%	8.5µM*
O=C(O)C1CN(C(=O)c2cccc(Br)c2)C1	-6%	4%	nt	7%	2%	0%
COc1cc(-c2ccccc2)nc(N)n1	?	16µM*	1%	?	3.2µM*	?
CC(C)COc1ccc(C(=O)NCC2OCCc3ccccc32)cc1 (stereo unspecified)	nt	nt	-10%	nt	nt	?
SMILES	NPC1 prom act	ELG1 genotoxic	SMN2 splice enh	ELG1 repair inh	Rab9 prom act	FLuc counter
Cc1ccc(C(=O)N/N=C/c2ccc([N+](=O)[O-])s2)cc1	-37%	-5%	-49%	-23%	-40%	-7%
CCOC(=O)Nc1nc2ccccc2s1	3.2µM*	3.7µM*	?	?	3.5µM*	6.7µM*
CN(C)C(=O)c1nc2ccccc2s1	10%	15%	18%	?	1%	?
CCc1ccccc1N(C)C(=O)c1cc2c(s1)-c1c(C)cccc1OC2	nt	nt	-11%	nt	nt	-4%
Oc1ccc(/C=N\Nc2nncc(-c3ccccc3)n2)cc1	-6%	?	nt	14%	-8%	?
COc1ccc(CN2C(=NC(=O)C3CCCCC3)SC3CS(=O)(=O)CC32)cc1 (stereo unspecified)	-16%	6%	nt	0%	-1%	2%
O=C1Cc2cc(CCN3CCN(c4nsc5ccccc45)CC3)c(Cl)cc2N1	-16%[46.1 µM]	nt	nt	nt	-33%[46.1 µM]	0%
O=C(COc1cccnc1[N+](=O)[O-])NCCc1ccc(Cl)cc1Cl	-7%	-2%	-17%	-4%	1%	1%
CC1CCCN(c2csc3ccccc3c2=O)C1 (stereo unspecified)	nt	nt	nt	nt	nt	8.5µM*
O=c1c(-c2cc(F)cc(F)c2)nc2cncnc2n1Cc1ccc(F)cc1	nt	nt	-19%	nt	nt	nt
Cc1noc(C)c1C(=O)Nc1sc(C)c(-c2ccccc2)c1C#N	-1%	-26%	-117%	-11%	-3%	-2%
C=CCn1cccc(C(=O)Nc2ccc(Cl)cc2)c1=O	?	?	nt	?	?	17µM*
Cc1ccc(/C=C/c2nc3ccccc3[nH]2)o1	0.71µM*	?	4µM*	?	0.45µM*	0.85µM*
COCCNc1oc(/C=C/c2ccccc2OC)nc1S(=O)(=O)c1ccccc1	-14%	0%[9.26 µM]	nt	10µM*	6%	-2%
CCc1cc(C(=O)N2CCCC(CCC(=O)N3CCN(c4ccccn4)CC3)C2)no1 (stereo unspecified)	-3%	-4%	nt	?	-19%	-4%
O=C(Nc1nccs1)c1ccc(S(=O)(=O)c2ccccc2)cc1	-1%	-1%	-12%	0%	0%	6%
CSc1nsc(SC)c1C(=O)N1CCN(S(=O)(=O)c2ccc(C)cc2)C1C (stereo unspecified)	1%	-10%	-10%	?	3%	10%
COC(=O)c1ccc(CSc2nc(-c3ccccc3)cs2)o1	12%	12%	2%	?	12%	8.5µM*
CCOC(=O)N/N=C/c1c(C)nn(-c2ccccc2Cl)c1Cl	?	?	13µM*	?	?	9.5µM*
